The source of these data is PubChem BioAssay (NCI).

About 83,000 compounds went through this panel and 20% of them were active in at least one assay; those are over-represented in the sample as a whole.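 Cells were grown in 96-well plates and exposed to the test compound at a single concentration for 48 hours; results are reported as percent growth, with values below 10 considered active.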 A number with no mark means an inactive call. Calls of active or inactive are those of the source.

Among the test systems are DU-145 prostate; K-562 leukemia; MALME-3M melanoma; MDA-MB-231 breast; RXF 393 renal; SF-268 CNS; SF-295 CNS; SF-539 CNS; M14 melanoma; UACC-257 melanoma.
Holding throughout (assay): NCI-60 one-dose screen, 48 h (100 = growth as untreated, 0 = no growth, -100 = all killed)
Common to all, as to details: 10 µM unless noted

For `COC1OC(CO)C(O)C(O)[CH]1[Hg][O]C(C)=O` (configuration not stated), the growth was 96.3% in the assay on DU-145 prostate; 27.3% with K-562 leukemia; 76.4% in the assay with MALME-3M melanoma; 81.9% in the assay with MDA-MB-231 breast; 110% in the assay with RXF 393 renal; 97.6% in the assay with SF-268 CNS. In addition, the growth in the assay with SF-295 CNS was 102%; in the assay on SF-539 CNS, 106%; in the assay on M14 melanoma, 93.7%.
As for `CC(CC1CCCCC1)NCc1ccccc1` (configuration not stated), the growth in the assay on DU-145 prostate is 108%; with K-562 leukemia, 109%; in the assay with MALME-3M melanoma it was 88.9%; in the assay on MDA-MB-231 breast, 97.3%; in the assay on RXF 393 renal it was 99.6%; in the assay with SF-268 CNS, 103%. For the same compound, the growth in the assay on SF-295 CNS was 93.6%; in the assay with SF-539 CNS it was 103%; in the assay on M14 melanoma it was 90.2%.
Consider `Nc1nnnc2nc[nH]c12`, for which the growth with DU-145 prostate was 3.72% (active); in the assay with K-562 leukemia it was 4.73% (active); with MALME-3M melanoma, 34.8%; with MDA-MB-231 breast it was 14.5%; with RXF 393 renal, 11.6%; in the assay on SF-268 CNS it was 28.6%. Moreover, the growth is 0.603% (active) in the assay with SF-295 CNS, 14.3% in the assay with SF-539 CNS and -35.4% (active) with M14 melanoma.
For `CC(C)=CC1C(C(=O)OCc2cccc(Oc3ccccc3)c2)C1(C)C` (configuration not stated), the growth in the assay on DU-145 prostate was 109%; in the assay on K-562 leukemia, 92.6%; in the assay with MALME-3M melanoma, 87.8%; in the assay on MDA-MB-231 breast, 90.2%; with RXF 393 renal, 121%; in the assay with SF-268 CNS, 113%. Also, the growth was 90.3% with SF-295 CNS, 110% with SF-539 CNS, 104% in the assay with UACC-257 melanoma and 95.3% with M14 melanoma.
`CCCCCCCOC(C(=O)OCCN(CC)CC)(c1ccccc1)c1ccccc1`: the growth is 86.9% in the assay on DU-145 prostate; 56.6% in the assay on K-562 leukemia; 100% in the assay on MALME-3M melanoma; 82.5% with MDA-MB-231 breast; 92.4% in the assay with RXF 393 renal; 87.9% in the assay on SF-268 CNS. Further, the results for the growth with SF-295 CNS, in the assay with SF-539 CNS and with M14 melanoma were 123%, 96.9% and 90.5%, respectively.
For `Cc1cccc(N2CCN(C(C)C#N)CC2)c1` (configuration not stated), the growth in the assay on DU-145 prostate was 107%; in the assay with K-562 leukemia, 98.4%; in the assay on MALME-3M melanoma, 102%; in the assay with MDA-MB-231 breast it was 104%; in the assay with RXF 393 renal, 105%; in the assay with SF-268 CNS, 103%. In addition, the growth is 84.6% in the assay on SF-295 CNS, 104% in the assay on SF-539 CNS, 97.9% with UACC-257 melanoma and 105% with M14 melanoma.
On to `CCN(CC)CCOC(=O)C(OC(C)C)(c1ccccc1)c1ccccc1`, for which the growth is 98.8% in the assay on DU-145 prostate; 97.3% with K-562 leukemia; 101% with MALME-3M melanoma; 99.3% in the assay on MDA-MB-231 breast; 98.5% with RXF 393 renal; 93% in the assay on SF-268 CNS. Further, the growth in the assay with SF-295 CNS was 109%; with SF-539 CNS, 111%; in the assay with M14 melanoma, 110%.
With `COC(=O)[C@@H](C)C[C@H](Cc1ccccc1)NC(=O)c1nc([C@@H](C[C@H](C(C)C)N(C)C(=O)[C@@H](NC(=O)[C@H]2CCCN2C)C(C)C)OC(C)=O)sc1C`, the growth in the assay on DU-145 prostate is 17.7%; in the assay on K-562 leukemia, 9.29% (active); in the assay on MALME-3M melanoma it was 54.4%; with MDA-MB-231 breast it was 14.1%; in the assay on RXF 393 renal it was 39%; in the assay on SF-268 CNS it was 30.6%. Besides, the growth with SF-295 CNS was 10.6%; with SF-539 CNS, -8.41% (active); with UACC-257 melanoma, 51.1%; in the assay with M14 melanoma it was 1.43% (active).
Turning to `C[C@]12CC[C@H]3[C@@H](C[C@@H]4SC(Nc5ccccc5)=N[C@@]45CC(O)CC[C@]35C)[C@@H]1CCC2O` (some centres not stated), the growth in the assay on DU-145 prostate is 14.2%; in the assay on K-562 leukemia, 4.96% (active); with MALME-3M melanoma it was 71.2%; in the assay with MDA-MB-231 breast, 35.8%; with RXF 393 renal, -32.3% (active); with SF-268 CNS, 9.68% (active). Also, the growth with SF-295 CNS is 7.36% (active); with SF-539 CNS, -34.3% (active); in the assay on UACC-257 melanoma, 69.3%; with M14 melanoma it was 53.4%.
As to `CCCCN1CCCC[C@@H]1C(=O)N[C@H](C(=O)N(C)[C@H](C[C@@H](OC(C)=O)c1nc(C(=O)NC2CCC(C(=O)OC)CC2)cs1)C(C)C)C(C)C` (some centres not stated), the growth in the assay with DU-145 prostate is 9.02% (active); in the assay with K-562 leukemia, 9.52% (active); in the assay with MALME-3M melanoma it was 43.8%; with MDA-MB-231 breast, 45.7%; in the assay with RXF 393 renal, 18.3%; in the assay with SF-268 CNS, 48.8%. The growth is 18.6% in the assay with SF-295 CNS, -5.06% (active) in the assay on SF-539 CNS, 59.4% in the assay on UACC-257 melanoma and -2.18% (active) in the assay on M14 melanoma.
For `O=C(O)CNC(=O)C(Cl)(Cl)Cl`, the growth in the assay on DU-145 prostate was 107%; with K-562 leukemia it was 108%; in the assay with MALME-3M melanoma it was 97.6%; in the assay on MDA-MB-231 breast it was 103%; with RXF 393 renal, 92.1%; with SF-268 CNS, 104%. Besides, the growth in the assay on SF-539 CNS is 103%; in the assay with UACC-257 melanoma, 88%; in the assay on M14 melanoma it was 107%.
In the case of `CCCc1cc(O)c2c3c(c(=O)oc2c1)CN(C)CC3`, the growth with DU-145 prostate was 43%; in the assay with K-562 leukemia, 12%; in the assay with MALME-3M melanoma it was -1.24% (active); in the assay on MDA-MB-231 breast, 60.4%; with RXF 393 renal, 10.9%; in the assay with SF-268 CNS, 37%. The growth in the assay on SF-539 CNS is 31.7%; in the assay with UACC-257 melanoma, 68.5%; with M14 melanoma, 16.4%.
Turning to `CC(C)CCC(=O)O[C@H]1CC[C@H]2[C@@H]3CCC4=CC(=O)CC[C@]4(C)[C@H]3CC[C@]12C`, the growth with DU-145 prostate was 96.5%; in the assay on K-562 leukemia it was 98.2%; with MALME-3M melanoma, 84.2%; in the assay on MDA-MB-231 breast, 98.2%; with RXF 393 renal, 107%; with SF-268 CNS it was 93.1%. For the same compound, the growth in the assay with SF-295 CNS is 102%; in the assay with SF-539 CNS, 96%; with M14 melanoma, 98.9%.
With `COc1cc2c(cc1OCCCCn1c(-c3cccs3)nc3ccccc31)N=C[C@@H]1CCCN1C2=O`, the growth in the assay on DU-145 prostate is 10.7%; with K-562 leukemia, -26.7% (active); with MALME-3M melanoma, -77% (active); with MDA-MB-231 breast it was -18.6% (active); in the assay on RXF 393 renal, -60.4% (active); with SF-268 CNS it was -7.58% (active). Also, the growth is -8% (active) in the assay with SF-295 CNS, -25.3% (active) with SF-539 CNS and -46.2% (active) in the assay with M14 melanoma.
`C[C@]12CC[C@H]3[C@@H](CC[C@]4(O)C[C@@H](O[C@@H]5O[C@H](CO)[C@@H](O[C@@H]6OC[C@@H](O)[C@H](O)[C@H]6O)[C@H](O)[C@H]5O)CC[C@]34C=O)[C@@]1(O)CC[C@@H]2C1=CC(=O)OC1`: the growth in the assay on DU-145 prostate is -62.4% (active); in the assay on K-562 leukemia it was 4.28% (active); in the assay with MALME-3M melanoma, -25% (active); in the assay with MDA-MB-231 breast, 42.2%; in the assay on RXF 393 renal, -19.4% (active); in the assay on SF-268 CNS, -44.6% (active). For the same compound, the growth is 8.52% (active) with SF-295 CNS, -3.23% (active) with UACC-257 melanoma and 23.8% with M14 melanoma.
Take `COc1cc2c(cc1OCCCCCn1c(-c3ccco3)nc3ccccc31)N=C[C@@H]1CCCN1C2=O`: the growth was 29.3% in the assay with DU-145 prostate; 5.85% (active) in the assay on K-562 leukemia; -47.8% (active) in the assay on MALME-3M melanoma; 9.17% (active) with MDA-MB-231 breast; -40.4% (active) in the assay with RXF 393 renal; 8.92% (active) in the assay on SF-268 CNS. Moreover, the values for the growth in the assay on SF-295 CNS, with SF-539 CNS and in the assay on M14 melanoma were 9.61% (active), 1.5% (active) and -23% (active), respectively.
Consider `Nc1ccc2c(c1)Cc1cc(Br)ccc1-2`, for which the growth in the assay with DU-145 prostate is 109%; in the assay on K-562 leukemia it was 92.2%; with MALME-3M melanoma it was 118%; with MDA-MB-231 breast, 84%; in the assay with RXF 393 renal it was 112%; with SF-268 CNS, 88%. The growth in the assay with SF-295 CNS is 107%; in the assay with SF-539 CNS, 100%; in the assay with UACC-257 melanoma, 122%; with M14 melanoma, 118%.
Turning to `COc1cc2c(cc1OCCCn1c(-c3ccccn3)nc3ccccc31)N=C[C@@H]1CCCN1C2=O`, the growth in the assay on DU-145 prostate is 26%; with K-562 leukemia, 17.4%; with MALME-3M melanoma, -9.03% (active); with MDA-MB-231 breast, 6.19% (active); with RXF 393 renal, -11.8% (active); with SF-268 CNS, 10.4%. The growth was -3.07% (active) in the assay on SF-295 CNS, 14.3% in the assay on SF-539 CNS and 10.5% in the assay with M14 melanoma.
Turning to `CCCC(=O)O[C@@H]1C[C@H]2C[C@@H](O[C@@H]3O[C@@H](C)[C@@H](O)[C@@H](O)[C@H]3OC)C[C@@H](C[C@@H](C)/C=C/C=C\C[C@@H]3O[C@@H](C[C@@H]3C)[C@@H](O)C[C@H]3C[C@@]1(O)C(=O)O3)O2`, the growth is 48.8% with DU-145 prostate; 21.2% in the assay with K-562 leukemia; 64.7% in the assay with MALME-3M melanoma; 86.4% in the assay on MDA-MB-231 breast; 72.1% in the assay on RXF 393 renal; 80.1% in the assay on SF-268 CNS. For the same compound, the growth in the assay on SF-295 CNS was 7.39% (active); in the assay on SF-539 CNS, 67.6%; in the assay on UACC-257 melanoma, 9.61% (active); in the assay on M14 melanoma, 69.8%.
`CCCCOc1ccc(C(N)Cc2ccccc2)cc1` (configuration not stated): the growth in the assay on DU-145 prostate is 109%; in the assay on K-562 leukemia, 54.2%; in the assay with MALME-3M melanoma, 106%; with MDA-MB-231 breast, 75.1%; in the assay with RXF 393 renal, 104%; with SF-268 CNS, 85.4%. The growth with SF-295 CNS was 113%; with SF-539 CNS, 102%; in the assay on M14 melanoma, 87.1%.
Turning to `COC(=O)[C@@H](C)C[C@H](Cc1ccccc1)NC(=O)c1csc([C@@H](C[C@H](C(C)C)N(C)C(=O)[C@@H](NC(=O)[C@H]2CCCCN2C)C(C(F)(F)F)C(F)(F)F)OC(C)=O)n1`, the growth with DU-145 prostate is 11.4%; in the assay with K-562 leukemia, 8.83% (active); with MALME-3M melanoma, 65.8%; in the assay on MDA-MB-231 breast it was 6.65% (active); in the assay on RXF 393 renal it was 46%; with SF-268 CNS, 18.3%. For the same compound, the growth in the assay with SF-295 CNS was 9.85% (active); in the assay with SF-539 CNS it was -11.1% (active); in the assay with UACC-257 melanoma, 52.4%; in the assay with M14 melanoma, -20.3% (active).
